From PubChem BioAssay
TLR9-MyD88 inh = inhibitors of human TLR9-MyD88 binding; Q9NR96+Q99836; CHO BLA complementation TLR9-MyD88, CCF4 FRET ratio; inhibition, % at 4.98 µM; actives 0.21% (n = 340,000);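 active = inhibition above the mean over all tested compounds plus 3 SD, cut at about 21% in these data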;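 also: 0% = DMSO only wells and 100% = clavulanate BLA inhibitor control wells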
B2AR ag = activates human beta-2 adrenergic receptor causing internalization | actives 0.43% (n = 340,000) | response, % (test concentration not listed) | Am2.2-beta2AR cells, FAP receptor internalization, flow cytometry;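 active = response above a set limit, near 3 SD of response in nonfluorescent compounds, cut at about 42% in these data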
NOD2 RIPK2 PPI = inhibitors of human NOD2-RIPK2 interaction; AID 624267; O43353; actives 0.38% (n = 360,000); inhibition, % at 4.98 µM; CHO BLA complementation NOD2-RIPK2, CCF4 ratio; in the data active = inhibition above about 21%;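 also: 0% = vehicle only and 100% = reference blocker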
ABHD5 PLIN5 PPI = blocks binding of human ABHD5 to perilipin-5; Q00G26+Q8WTS1; inhibition, % at 4 µM; actives 0.78% (n = 360,000); Split G. princeps luciferase complementation, luminescence, 4 h;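 active = inhibition above the mean inhibition across every tested compound plus 3 SD, cut at about 22% in these data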;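 also: 0% = DMSO only wells and the 100% control is not disclosed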
NTR1 ag = agonists of human neurotensin receptor NTR1; AID 493036; P30989; activation, % at 20 µM; actives 0.17% (n = 330,000); NTR1-U2OS beta-arrestin-GFP spot imaging, agonist mode;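 active = activation at or above 40% of the spot to cytoplasm intensity ratio, with at least 20 cells analyzed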;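 also: 0% = DMSO without peptide and 100% = 100 nM NTR1 peptide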
Target sequence (P30989 whole entry, looked up): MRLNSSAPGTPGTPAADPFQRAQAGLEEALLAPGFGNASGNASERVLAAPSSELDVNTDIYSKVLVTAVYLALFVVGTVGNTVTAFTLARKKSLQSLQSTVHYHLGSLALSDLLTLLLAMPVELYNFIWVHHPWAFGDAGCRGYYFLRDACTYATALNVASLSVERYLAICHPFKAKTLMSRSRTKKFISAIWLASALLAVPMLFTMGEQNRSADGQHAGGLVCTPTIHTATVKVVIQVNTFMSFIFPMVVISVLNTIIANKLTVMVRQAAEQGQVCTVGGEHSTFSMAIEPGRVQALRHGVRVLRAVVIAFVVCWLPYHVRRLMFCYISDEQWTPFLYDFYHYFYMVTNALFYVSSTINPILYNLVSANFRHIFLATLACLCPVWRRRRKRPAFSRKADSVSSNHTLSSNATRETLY
TLR4-MyD88 BLA = TLR4-MyD88 interaction inhibition in cells; HeLa CL3-4 TLR4/MyD88 BLA complementation, FRET ratio; inhibition, % at 8.4 µM; actives 0.18% (n = 200,000); AID 861; in the data active = inhibition above about 25%;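 also: 0% = vehicle and 100% = reference inhibitor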
ABHD5-PLIN5 conf = ABHD5-PLIN5 interaction inhibition, confirmed. shares compounds with ABHD5 PLIN5 PPI. inhibition, % at 4 µM. biochemical ABHD5-PLIN5 interaction, luminescence. actives 67% (n = 2,200); in the data active = inhibition above about 23%;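 also: 0% = DMSO vehicle wells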
HNF4 counter = HNF4 split-luciferase signal hit, counter-screen. shares compounds with ABHD5 PLIN5 PPI. HNF4 dimerization, luminescence, biochemical. inhibition, % at 4 µM. actives 77% (n = 2,200). AID 651674;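 active = mean inhibition across replicate wells exceeding the computed hit threshold, cut at about 13% in these data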;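 also: light from luciferase halves that rejoin when HNF4 fusion proteins dimerize; 0% = DMSO only wells and the 100% control is not given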
Active calls of the source: *; . = no result given. The list is not random: actives were taken first. Their share in the collection is about 1.5%.

SMILES	TLR9-MyD88 inh	B2AR ag	NOD2 RIPK2 PPI	ABHD5 PLIN5 PPI	NTR1 ag	TLR4-MyD88 BLA	ABHD5-PLIN5 conf	HNF4 counter
Cn1ccc2c(-c3ccc(C(=O)O)cc3)cc3c(c21)C1CCC3O1 (centres undefined)	.	.	-11.3	2.9	.	.	.	.
Fc1ccc(C2CC(c3ccco3)=Nc3ccccc3S2)cc1 (centres undefined)	-3.4	-15.0	2.9	46.0*	5.1	-5.2	-0.1	69.3*
COC(=O)C(=C/C(C)=C/c1cccnc1)C(=O)OC	9.1	-5.2	1.2	33.7*	1.3	8.0	54.2*	53.2*
COc1cc(C(CCN2CCCC(C)C2)c2c(OC)cc(OC)c3c(-c4ccccc4)cc(=O)oc23)cc(OC)c1OC (centres undefined)	-0.4	8.0	6.6	27.1*	23.1	.	8.8	6.7
Cc1ccc(S(=O)(=O)NC2CCCCC2)cc1C(=O)N1CCC(C(N)=O)CC1	7.8	4.2	-3.3	35.5*	0.0	.	5.6	1.9
COc1ccc(C(C)(NC(C)=O)c2nc(-c3ccc(F)cc3OC)cs2)cc1 (centres undefined)	.	.	5.3	2.8	.	.	.	.
O=C(/C=C/c1ccc([N+](=O)[O-])cc1)c1cccnc1	5.7	0.4	12.7	30.5*	29.4	3.5	83.3*	92.6*
OCc1ccccc1-c1nc(NCc2ccccc2)nc2ccsc12	.	.	-11.7	11.8	.	.	.	.
COCCNC(=O)C1CCCN(Cc2cccc(C(F)(F)F)c2)CC1 (centres undefined)	.	.	-7.1	-0.1	.	.	.	.
O=S(=O)(Nc1cc(C(F)(F)F)ccc1N1CCOCC1)c1ccccc1	-9.9	4.1	-4.2	-1.3	2.7	.	.	.
C#CCOCCOCCOCCNc1nc(N2CCN(C(=O)CCCCCCCCCCNC(=O)[C@H](CCCCN)n3cc(C)nn3)CC2)nc(N2CCN(C(=O)CCCCCCCCCCNC(=O)[C@@H]([C@H](C)O)n3cc(C)nn3)CC2)n1	0.1	26.2	6.8	43.6*	4.5	.	7.5	-3.6
Cc1cc(N2CCC(C)CC2)c(F)cc1[N+](=O)[O-]	0.9	0.0	8.8	5.7	1.5	-5.7	.	.
O=C(Nc1ccc(N2CCOCC2)cc1)c1cc(-c2ccncc2)nc2ccccc12	3.3	19.1	-10.4	-0.5	1.4	.	.	.
O=C(NC1CCCC1)N[C@@H]1CC[C@@H](CC(=O)N2CCOCC2)O[C@@H]1CO	.	.	-2.0	1.8	.	.	.	.
CCC1CSC(Nc2ccc(C(=O)/C=C/c3ccc(Br)cc3)cc2)=N1 (centres undefined)	-2.5	10.7	1.7	23.8*	18.6	2.2	51.9*	38.8*
CC1CCCCN1S(=O)(=O)c1ccc(C(=O)N(CCCN(C)C)c2nc3ccc(Br)cc3s2)cc1 (centres undefined)	-8.2	25.2	9.6	24.2*	23.9	.	14.9	9.3
CCN1C(=O)c2cccc3c(S(=O)(=O)N(C)C)ccc1c23	-2.1	.	7.4	-8.6	.	.	.	.
COc1cccc(F)c1C(C[N+](=O)[O-])c1c(N)n(C)c(=O)n(C)c1=O (centres undefined)	9.2	9.3	13.8	31.3*	14.0	.	29.8*	67.6*
COc1cc(-c2cc(C(=O)Nc3ccc(N4CCOCC4)cc3)c3ccccc3n2)cc(OC)c1OC	9.7	20.4	-2.6	24.4*	6.3	.	7.5	-0.2
C[C@H]1COc2cc(N3CCC[C@H]3CO)ccc2S(=O)(=O)N1	.	.	-16.9	-5.8	.	.	.	.
COCCNC(=O)/C(C#N)=C/C=C/c1ccccc1	-7.2	11.0	4.4	26.8*	2.0	-0.5	16.8	18.0*
O=C(c1ccccc1)C(CN1CCCCC1)c1ccccc1 (centres undefined)	0.0	28.7	7.0	29.0*	.	.	21.0	94.8*
CC(=O)Nc1cccc(C(=O)/C=C/c2ccc(C)cc2)c1	12.4	-3.2	-3.1	48.5*	15.8	6.3	87.3*	82.0*
CN(C(=O)c1cccc(NC(=O)Cc2cccc(NC(=O)C3CCCN(C(=O)C4CCCC4)C3)c2)c1)C1CC1 (centres undefined)	-0.6	-0.7	-5.0	-4.1	.	.	.	.
CCCNC(=O)c1cc(C2CCCN(C(=O)c3cc(F)ccc3C)C2)on1 (centres undefined)	.	.	-7.8	3.6	.	.	.	.
SMILES	TLR9-MyD88 inh	B2AR ag	NOD2 RIPK2 PPI	ABHD5 PLIN5 PPI	NTR1 ag	TLR4-MyD88 BLA	ABHD5-PLIN5 conf	HNF4 counter
COC(=O)c1c(C(=O)OC)c2c(-c3ccccc3)cc3cccc1n32	-20.2	.	-28.9	3.7	.	.	.	.
COc1cc(C(C)=O)ccc1OCc1cn(CC(=O)c2ccc(O)cc2)nn1	3.4	1.8	-5.8	24.9*	.	.	53.0*	31.1*
Cc1ccccc1N1CCN(S(=O)(=O)CC23CCC(CC2=O)C3(C)C)CC1 (centres undefined)	-12.3	6.8	12.3	-6.2	2.5	.	.	.
N#Cc1c(NC2CCCCC2)nc(-c2ccco2)c2c1CCCC2	3.6	8.4	2.8	20.2	7.5	-16.5	.	.
CC(O)CC(=O)OC[C@]12CC[C@H]3[C@@](C)(CC[C@H]4C(C)(C)CCC[C@]34C)[C@@H]1CC(C1=CC(=O)OC1O)O2 (some centres undefined)	.	.	13.9	79.6*	.	.	97.1*	71.4*
COc1ccc(NC(=O)c2cc(NC(=O)C3CCCCC3C(=O)O)ccc2N2CCOCC2)cc1 (centres undefined)	-7.3	6.1	-2.1	24.5*	-0.6	.	5.3	2.4
CC(C)C[C@H]1CN(CCCC[C@@H]2CNC(=O)C(=O)N2CC2CCCCC2)C(=O)C(=O)N1CCC1CCCCC1	.	.	-11.7	-5.4	.	.	.	.
O=C(O)c1ccc(/C=C/C(=O)c2ccc3c(c2)OCCCO3)cc1	6.4	4.0	1.3	49.0*	-0.2	.	47.6*	43.0*
COc1cc2c(cc1OC)C(C)N(CCc1ccc(Cl)cc1)CC2 (centres undefined)	.	-4.5	0.1	24.0*	1.3	.	23.9*	0.0
COc1ccc(C=CC(=O)c2ccc(OC)c(OC)c2O)cc1OC	-3.1	17.4	4.2	45.8*	.	.	55.1*	43.6*
Cc1ccc(-c2cnc(C(O)c3cc(F)cc(Cl)c3)[nH]2)cc1 (centres undefined)	.	.	-4.2	-6.3	.	.	.	.
COc1cccc(-n2nc(C#N)c(Cl)cc2=O)c1	17.2	84.0*	69.6*	29.2*	-1.7	6.1	36.8*	41.3*
COc1ccc(OC)c2sc(N(CCCN(C)C)C(=O)c3ccc(S(=O)(=O)N4CCc5ccccc5C4)cc3)nc12	.	.	.	.	1.5	.	.	.
